Hits are enriched below; roughly 2.7% of the tested compounds scored in any of these assays.
Shn3 inh set2 = reduces Shn3 3'UTR luciferase signal in osteoblasts; Clone20 osteoblast Shn3 3'UTR firefly luciferase, 24 h; inhibition, % at 12.5 µM; 0.52% of 360,000 active;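 active means mean inhibition of at least 75% with every replicate also reaching 75%; inconclusive means mean inhibition at least 75% but some replicate below; inactive means mean inhibition below 75%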
Peg3 promoter = Peg3 promoter activity inhibition. inhibition, % at 20 µM. AID 588405. HeLa PEG-Prom luciferase reporter, luminescence, overnight. 1.7% of 360,000 active;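 active means inhibition of at least 50% at 20 µM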
TRPM1 prom inh = inhibitors of MITF-driven TRPM1 promoter in melanoma cells. SK-MEL-5 TRPM1 promoter luciferase, 24 h. inhibition, % at 12.5 µM. 0.83% of 330,000 active;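 active means mean inhibition across replicates of 60% or more, whatever share of single replicates reaches that level; inconclusive means some that reach 60%, reason not given; inactive means mean inhibition across replicates below 60%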
KKLEB tox = counter-screen for CF NF-kB inhibitors: cytotoxicity; KKLEB CF airway cells viability, ATPlite luminescence, overnight; stronger effect = lower value; cells stimulated with P. aeruginosa culture filtrate; activity change (cytotoxicity), % at 5 µM; 0.36% of 360,000 active; AID 602141;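 active means corrected activity change at or below -50% at 5 µM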
CF NFkB block = cystic fibrosis NF-kB activation inhibition. 0.86% of 360,000 active. inhibition, % at 5 µM. KKLEB NF-kB-GFP reporter, PAF-induced, GFP fluorescence overnight;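 active means at least 50% inhibition at 5 µM, scaled per plate between neutral and stimulator controls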;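 further: PAF is a Pseudomonas aeruginosa culture filtrate used as stimulus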
HIF-2a block = inhibitors of HIF-2a; 0.72% of 360,000 active; inhibition, % at 18.8 µM; 786-0 RCC cells HIF-2a reporter, luciferase luminescence, overnight;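 active means inhibition of the luminescence signal of 40% or more relative to plate controls, in a single-dose primary screen at 18.75 µM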
Hits are given with their value; i = inactive; ? = inconclusive; nt = no result shown.

SMILES	Shn3 inh set2	Peg3 promoter	TRPM1 prom inh	KKLEB tox	CF NFkB block	HIF-2a block
Cc1ccc(N2C(=O)c3ccccc3NC2(C(=O)O)c2ccccc2)cc1Cl (configuration not stated)	i	i	i	i	i	i
CC(C)C(Cl)=NOC(=O)Nc1ccc(S(N)(=O)=O)cc1	95	88	i	i	i	i
COc1cccc(/C(O)=C/c2nc3ccc(C(=O)NCCc4ccc(Cl)cc4)cc3[nH]c2=O)c1	i	55.5	i	i	i	i
CCCc1cnc(Nc2nc(C(N)Cc3ccc(OC)cc3)cs2)nc1 (configuration not stated)	i	100	nt	i	i	i
O=C(COc1ccc2c3c(c(=O)oc2c1)CCC3)Nc1ccccn1	i	i	i	i	i	i
COc1ccc(Nc2ccc3c(c2)=NC2(CCCCC2)[N+]=3[O-])cc1	i	95.2	86.5	i	63.8	i
NNC(=O)c1ccc(N2CCc3ccccc32)c([N+](=O)[O-])c1	i	i	i	i	i	i
CCOc1ccc(CCN2C(=S)N([C@@H](CC(C)C)CN3CCCC3CN3C(=S)NC[C@@H]3Cc3ccc(O)cc3)C[C@@H]2Cc2ccc(O)cc2)cc1 (some centres not stated)	86.5	86.9	i	i	i	i
O=C(c1[nH]c(C(F)(F)F)nc1-c1ccccc1)N1CCN(c2ccncc2)CC1	i	i	nt	i	i	i
C[C@H](CO)N1C[C@H](C)[C@H](CN(C)Cc2cccc(C(F)(F)F)c2)OCc2ccccc2-c2c(n(C)c3ccccc23)C1=O	i	i	nt	i	i	i
O=C(N/N=C(\c1ccccc1)c1cccnc1)c1cccc(F)c1	94.7	52.6	90.0	i	i	i
O=C(CCN1C(=O)NC2(CCCC2)C1=O)Nc1ccc(-c2nc3ccccc3s2)cc1	i	101	i	i	i	i
CCCCn1c(=N)n(CCOc2ccc(C)cc2)c2ccccc21	i	100	64	i	i	i
O=C1[C@@H]2Cc3c([nH]c4ccccc34)C(c3ccccc3)N2C(=O)CN1C1CCN(Cc2ccccc2)CC1 (some centres not stated)	i	i	i	i	i	i
CCC(=O)c1ccc(OCC(=O)OCC(=O)N2c3ccccc3CC2C)cc1 (configuration not stated)	i	i	i	i	i	i
COc1ccc(OC)c(/C=C/C(=O)N(C)CC(=O)Nc2ccc(N3CCOCC3)cc2)c1	i	i	i	i	i	i
O=S1(=O)CC(N2CCN(CCO)CC2)CN1Cc1cn(Cc2ccc(C(F)(F)F)cc2)nn1 (configuration not stated)	nt	nt	nt	nt	nt	i
CC(O)CNCc1ccc(-c2ccccc2)cc1 (configuration not stated)	i	i	i	i	i	i
COc1ccc(CC(N)c2csc(Nc3nncc4ccccc34)n2)cc1 (configuration not stated)	i	121	nt	i	i	i
Cc1ccccc1OCC(O)Cn1c2ccccc2c2ccccc21 (configuration not stated)	i	i	i	i	i	i
CSc1ccc(NC(=O)NCc2cccnc2)cc1	i	i	i	i	i	i
COc1cc(/C=N/N=C(N)N)ccc1OCc1ccc(Cl)cc1	i	102.5	89.0	i	i	i
COc1cc(/C=C/c2ccc3cccc(O)c3n2)cc(OC)c1OC	i	95.2	77.6	i	i	i
O=C1c2ccccc2C2=Nc3ccccc3SC(c3cccc(F)c3)C12 (configuration not stated)	i	58	i	i	i	i
CCOc1cc([C@@H]2C[C@H]3CN(c4ccccc4)C(=O)[C@]34CCCN24)ccc1OC	i	98	i	i	i	i
SMILES	Shn3 inh set2	Peg3 promoter	TRPM1 prom inh	KKLEB tox	CF NFkB block	HIF-2a block
CNCCCOc1ccc(Cl)cc1C(C)(C)C	i	68	i	i	i	i
Cc1ccc(N/C(N)=N/c2nc(C)cc(N3CCCCC3)n2)c(C)c1	96	91	i	i	i	i
Cc1cc2c(C)cc(=O)[nH]c2cc1NC(=O)CCl	i	i	i	i	i	i
N/C(Cc1ccc(Cl)cc1)=N\OC(=O)c1ccccc1	i	i	i	i	i	i
Cc1ccc(C)c(NC(=O)C(Sc2nc3ccccc3c(=O)n2CC(C)C)c2ccccc2)c1 (configuration not stated)	i	56.8	i	-93.3	105.0	i
CCOC(=O)c1c(NC(C)=O)sc2c1CCC(C=O)=C2Sc1ccccc1	i	99	i	i	i	i
C[C@@H]1CCCCO[C@@H](CN(C)CC2CCCCC2)[C@@H](C)CN([C@H](C)CO)C(=O)c2cc(NS(=O)(=O)c3ccc(Cl)cc3)ccc2O1	i	90.0	nt	i	i	i
NC(N)=N/N=C/c1ccccc1	i	i	i	i	i	i
CCOC1=C2CN(S(=O)(=O)c3ccc(C)cc3)[C@H](c3cccc4ccccc34)C[C@H]2C(C#N)(C#N)C(C#N)(C#N)C1	i	52	nt	i	i	i
COCCOC(=O)c1c(NC(=O)COC(=O)c2ccc(C)o2)sc(C(N)=O)c1C	i	i	i	i	i	i
Cc1cccnc1C(c1ccc(F)cc1)N(C)C(=O)C1CCN(CCCOc2ccc(F)cc2)CC1 (configuration not stated)	i	i	nt	i	i	i
C/C(=N\Nc1ncc(Cl)cc1Cl)c1ccccn1	86.3	71.0	95.2	-58.7	i	i
C/C(=N/NC(=O)C(O)(c1ccccc1)c1ccccc1)c1ccc([N+](=O)[O-])o1	i	i	65	i	i	i
CC(=O)Nc1ccc(/C=C2\CCc3ccccc3C2=O)cc1	i	i	i	-57	i	i
CC(C)c1nnc(NC(=O)CCc2ccccc2)s1	i	i	i	i	i	i
NC(N)=N/N=C(\N=Nc1ccccc1)c1ccc(Cl)cc1	i	90	i	i	i	i
Cc1ccc(Cl)cc1N(CC(=O)NCc1ccccc1)S(C)(=O)=O	i	i	i	i	i	i
O=C(COc1ccccc1Br)Nc1ccc(S(=O)(=O)N2CCCC2)cc1	i	i	i	i	i	i
Cc1ccc(C(=O)Oc2ccc(-c3nccc(-c4ccccn4)n3)cc2)cc1	i	i	i	i	i	i
Oc1cccc(-c2nc3c4c(ncn3n2)-c2ccccc2CC42CCCC2)c1	i	54	i	i	i	i

Source: PubChem BioAssay (several laboratories)
